In PubChem BioAssay (Tox21):
Results filed as inconclusive are left out. Activity calls are given as the source filed them. Unless noted, the call rests on the fitted dose curve; in most records, active means well fitted curve in the direction sought with a large enough effect in the repeat runs; inconclusive means weak or mixed curves; inactive means no such curve, though single readings can be large; an effect the other way counts as inactive or inconclusive.

What was measured:
[1] = qHTS assay to identify small molecule agonists of the sonic hedgehog signaling (Shh) pathway (AID 1259368; calls by dose curve;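 further: NIH/3T3-derived 3T3Gli1-Luc cells carrying a stable Gli1-driven firefly luciferase reporter; series mostly up to about 92 µM; nearly all actives have a fitted effect of over 15% in size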)
Summary of the method: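 Cells of a mouse NIH/3T3 clone stably expressing luciferase under the Gli1 transcriptional response element are exposed to test chemicals for 24 hr at 37 C. Pathway activation is detected as a rise in luminescence.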

[2] = qHTS assay to identify small molecule antagonists of the sonic hedgehog signaling (Shh) pathway (AID 1259369; calls by dose curve; further: nearly all actives have a fitted effect of over 45% in size)
Summary of the method: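 Cells are plated and held 4hr at 37 C, compounds (DMSO) are pinned in, conditioned medium is added to stimulate the pathway, and after 24hr luciferase reagent is added for 30min before luminescence is read.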

[3] = target: Estrogen receptor beta (Homo sapiens) (UniProt Q92731); experiment: qHTS assay to identify small molecule agonists of the estrogen receptor beta (ER-beta) signaling pathway (AID 1259377; active means well fitted activation curve with a large enough effect in the signal ratio in the repeat runs, not every such curve was filed as active; the % refers to the signal ratio; further: potency means the concentration at half of the fitted maximal effect)
Summary of the method: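 ER-beta-UAS-bla HEK293T (GripTite) cells carrying a UAS-driven beta-lactamase reporter, in medium with 2% charcoal-stripped FBS, were exposed to compounds for 16 hr at 37C; LiveBLAzer B/G FRET substrate was then added and fluorescence read after 2 hours at room temperature.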

[4] = target: Estrogen receptor beta (Homo sapiens) (UniProt Q92731); experiment: qHTS assay to identify small molecule antagonists of the estrogen receptor beta (ER-beta) signaling pathway (AID 1259378; active means well fitted inhibition curve with a large enough effect in the signal ratio in the repeat runs, not every such curve was filed as active; the % refers to the signal ratio)
Summary of the method: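 Antagonist mode: compounds added to beta-lactamase reporter HEK293T ER-beta-UAS cells stimulated with E2 (1nM final), 16 hr at 37C. LiveBLAzer B/G FRET substrate, 2 hours room temperature, fluorescence read-out.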

[5] = qHTS assay to identify small molecule agonists of the androgen receptor (AR) signaling pathway in the presence of an antagonist - cell viability counter screen (AID 1259379);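 further: MDA-kb2 human breast cancer cells carrying an MMTV luciferase reporter; series mostly up to about 92 µM; nearly all actives have a fitted effect of over 25% in size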
Summary of the method: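 Cytotoxicity is assessed by CellTiter-Fluor in MDA-kb2 cells carrying an MMTV-driven luciferase reporter. Cells receive 3.0uM nilutamide plus compounds at 15 concentrations and incubate 16 hr at 37C without CO2 before fluorescence reading.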

[6] = qHTS assay to identify small molecule antagonists of the estrogen receptor beta (ER-beta) signaling pathway - cell viability counter screen (AID 1259382); further: series mostly up to about 92 µM; nearly all actives have a fitted effect of over 55% in size
Summary of the method: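 Cytotoxicity counter screen multiplexed with the beta-lactamase antagonist assay: GripTite HEK293T ER-beta-bla cells were treated 16 hr with test chemicals in the presence of 1nM 17-beta-estradiol, and viability was measured by CellTiter-Glo.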

[7] = qHTS assay to identify small molecule agonists of the estrogen receptor alpha (ER-alpha) signaling pathway in the presence of an antagonist - cell viability counter screen (AID 1259386);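 further: cells exposed to compounds for 22 h at 37 °C before the viability read; nearly all actives have a fitted effect of over 30% in size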; further: potency means the concentration at half of the fitted maximal effect; on activity change, negative = cytotoxicity: series mostly up to about 92 µM
Summary of the method: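 Cytotoxicity was measured in parallel with the ERE-luciferase agonist screen, in the same wells. The cells were VM7Luc4E2, which endogenously express ER-alpha, and treatment was with compounds plus 10.0nM ICI-182,780 for 22hr.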

[8] = target: Progesterone receptor (Homo sapiens) (UniProt P06401); experiment: qHTS assay to identify small molecule antagonists of the progesterone receptor (PR) signaling pathway (AID 1346795; active means well fitted inhibition curve with a large enough effect in the signal ratio in the repeat runs, not every such curve was filed as active; the % refers to the signal ratio)
Summary of the method: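 PR-UAS-bla HEK293T cells carrying a UAS-driven beta-lactamase reporter were plated in medium with 2% charcoal-stripped FBS and rested 6 hr at 37C. Compounds were added with 1 nM R5020 (final) for 16 hr, then FRET substrate loaded 2 hr at room temperature.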

[9] = qHTS assay to identify small molecule antagonists of the progesterone receptor (PR) signaling pathway - cell viability counter screen (AID 1346798); further: series mostly up to about 92 µM; nearly all actives have a fitted effect of over 50% in size
Summary of the method: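 PR-UAS-bla HEK293T cells in medium with 2% charcoal-stripped FBS were treated with compounds plus R5020 for 16 hr at 37C. Cell viability was then read by CellTiter-Glo luminescence after 30 min at room temperature in the same wells.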

[10] = qHTS assay to identify small molecule agonists of the progesterone receptor (PR) signaling pathway - cell viability counter screen (AID 1346799; calls by dose curve; further: nearly all actives have a fitted effect of over 45% in size)
Summary of the method: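 PR-UAS-bla HEK293T cells, 3,000 per well in medium with 2% charcoal-stripped FBS, were preincubated 6 hr at 37C, then exposed to compounds for 16 hr; viability was read as CellTiter-Glo luminescence after 30 min at room temperature.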

[11] = qHTS assay to identify small molecule antagonists of the TGF-beta/Smad signaling pathway - cell viability counter screen (AID 1346824); further: nearly all actives have a fitted effect of over 50% in size
Summary of the method: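 Cytotoxicity counter-screen run in the same wells as the beta-lactamase Smad reporter read: CellTiter-Glo luminescence after 30 min at room temperature. HEK 293T SBE-bla cells had 5 hr compound exposure at 37 C with TGF-beta1 (0.25 ng/mL stock).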

[12] = qHTS assay to identify small molecule agonists of the TGF-beta/Smad signaling pathway - cell viability counter screen (AID 1346829); further: top concentration of the series differs between compounds; nearly all actives have a fitted effect of over 45% in size
Summary of the method: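 Luminescence from CellTiter-Glo, read after a 30 min room-temperature incubation, gives cell viability of SBE-bla HEK 293T cells treated 5 hr with compounds at 37 C.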

[13] = qHTS assay to identify small molecule agonists of the TGF-beta/Smad signaling pathway (AID 1346859; active means well fitted activation curve with a large enough effect in the signal ratio in the repeat runs, not every such curve was filed as active; the % refers to the signal ratio; further: series mostly up to about 77 µM)
Summary of the method: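 HEK 293T cells stably carrying a beta-lactamase reporter driven by the Smad binding element were seeded overnight, exposed to DMSO-dissolved compounds for 5 hr at 37 C, 5% CO2, then loaded with FRET substrate for 2 hr at room temperature.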

[14] = target: Thyrotropin-releasing hormone receptor (Homo sapiens) (UniProt P34981); experiment: qHTS assay to identify small molecule antagonists of the thyrotropin-releasing hormone receptor (TRHR) signaling pathway (AID 1346877; active means well fitted inhibition curve with a large enough effect in the repeat runs, not every such curve was filed as active; further: series mostly up to about 51 µM)
Summary of the method: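 Antagonism is measured as suppression of the calcium response to 1 nM TRH in TRHR-HEK293 cells that have been dye-loaded for 2 h at 37 °C after overnight plating. Each compound is tested at 15 concentrations in triplicate.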

[15] = target: Estrogen receptor (Homo sapiens) (UniProt P03372); experiment: qHTS assay to identify small molecule agonists of the estrogen receptor alpha (ER-alpha) signaling pathway in the presence of an antagonist (AID 1259383; calls by dose curve; further: top concentration of the series differs between compounds; nearly all actives have a fitted effect of over 15% in size)
Summary of the method: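 Agonist-mode confirmation in the presence of the ER antagonist ICI-182,780 at 10.0nM final. Breast-derived VM7Luc4E2 reporter cells were exposed to compounds for 22hr, and ERE-driven luciferase was quantified by luminescence.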

[16] = qHTS assay to identify small molecule agonists or antagonists of the thyroid stimulating hormone receptor (TSHR) signaling pathway - wild type cell line counter screen (AID 1259384; calls by dose curve)
Summary of the method: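 Counter screen in untransfected Hek293: compounds (15-point titration, triplicate) plus phosphodiesterase inhibitor Ro20-1724 added after 18 h plating; 30 min RT. Intracellular cAMP via competitive d2/cryptate immunoassay, 1 h incubation.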

[17] = qHTS assay to identify small molecule agonists of the estrogen receptor beta (ER-beta) signaling pathway - cell viability counter screen (AID 1259380); further: nearly all actives have a fitted effect of over 30% in size; further: potency means the concentration at half of the fitted maximal effect
Summary of the method: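 Cytotoxicity is measured in parallel with the reporter screen: after 16 hr compound exposure at 37C and a 2 hr LiveBLAzer step, CellTiter-Glo is added to the same ER-beta-UAS-bla HEK293T wells and luminescence read after 30 min.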

[18] = target: Progesterone receptor (Homo sapiens) (UniProt P06401); experiment: qHTS assay to identify small molecule agonists of the progesterone receptor (PR) signaling pathway (AID 1346784; calls by dose curve; further: nearly all actives have a fitted effect of over 30% in size)
Summary of the method: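 PR-UAS-bla HEK 293T cells carrying a UAS-driven beta-lactamase reporter were seeded in medium with 2% charcoal-stripped FBS, preincubated 6 hr at 37C, then exposed to compounds in DMSO for 16 hr; agonism was read by LiveBLAzer B/G FRET fluorescence.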

[19] = target: Thyrotropin receptor (Homo sapiens) (UniProt P16473); experiment: qHTS assay to identify small molecule antagonists of the thyroid stimulating hormone receptor (TSHR) signaling pathway (AID 1259385; calls by dose curve; further: nearly all actives have a fitted effect of over 20% in size; further: potency means the concentration at half of the fitted maximal effect)
Summary of the method: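 Antagonist mode: compound-treated TSHR-expressing HEK293 cells were stimulated with 1.5 ng/mL TSH (final) in presence of Ro20-1724 for 30 min at RT. HTRF cAMP detection after 1 h; each compound tested at 15 concentrations, triplicate.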

[20] = target: Androgen receptor (Homo sapiens) (UniProt P10275); experiment: qHTS assay to identify small molecule agonists of the androgen receptor (AR) signaling pathway in the presence of an antagonist (AID 1259381; calls by dose curve; further: nearly all actives have a fitted effect of over 15% in size)
Summary of the method: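 Agonist-mode confirmation screen: human MDA-kb2 cells stably expressing luciferase under an MMTV promoter bearing AR and GR response elements, co-treated with 3.0uM nilutamide (final). Luminescence measured after 16hr compound incubation.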
On the % scale 0 is the no-effect control and ±100 the full control effect.

Chain of Progesterone receptor (Homo sapiens) (P06401 whole entry, looked up): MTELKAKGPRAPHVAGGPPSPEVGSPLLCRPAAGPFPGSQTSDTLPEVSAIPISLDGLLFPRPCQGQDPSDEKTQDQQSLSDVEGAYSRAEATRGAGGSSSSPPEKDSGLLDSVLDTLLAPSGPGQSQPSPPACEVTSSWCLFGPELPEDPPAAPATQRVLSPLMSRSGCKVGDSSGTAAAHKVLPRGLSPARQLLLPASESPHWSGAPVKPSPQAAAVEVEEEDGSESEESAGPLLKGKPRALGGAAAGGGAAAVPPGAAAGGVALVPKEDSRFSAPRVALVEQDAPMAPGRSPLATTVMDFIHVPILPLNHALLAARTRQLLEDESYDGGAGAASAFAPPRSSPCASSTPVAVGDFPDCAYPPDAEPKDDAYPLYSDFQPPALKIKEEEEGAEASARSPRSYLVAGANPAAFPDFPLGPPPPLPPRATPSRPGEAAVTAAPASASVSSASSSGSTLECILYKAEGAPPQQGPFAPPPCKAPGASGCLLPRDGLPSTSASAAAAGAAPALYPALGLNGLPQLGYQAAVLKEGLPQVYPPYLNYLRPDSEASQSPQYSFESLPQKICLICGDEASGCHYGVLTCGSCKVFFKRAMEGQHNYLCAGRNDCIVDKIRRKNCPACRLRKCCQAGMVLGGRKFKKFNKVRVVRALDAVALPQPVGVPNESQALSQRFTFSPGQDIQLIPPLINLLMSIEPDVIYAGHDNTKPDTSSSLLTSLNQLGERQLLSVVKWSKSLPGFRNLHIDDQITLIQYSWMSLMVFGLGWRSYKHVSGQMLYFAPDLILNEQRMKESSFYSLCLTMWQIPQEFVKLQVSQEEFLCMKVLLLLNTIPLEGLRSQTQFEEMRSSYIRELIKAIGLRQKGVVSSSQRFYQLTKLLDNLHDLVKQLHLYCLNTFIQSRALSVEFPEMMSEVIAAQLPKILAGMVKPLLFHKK
Chain of Thyrotropin-releasing hormone receptor (Homo sapiens) (P34981 whole entry, looked up): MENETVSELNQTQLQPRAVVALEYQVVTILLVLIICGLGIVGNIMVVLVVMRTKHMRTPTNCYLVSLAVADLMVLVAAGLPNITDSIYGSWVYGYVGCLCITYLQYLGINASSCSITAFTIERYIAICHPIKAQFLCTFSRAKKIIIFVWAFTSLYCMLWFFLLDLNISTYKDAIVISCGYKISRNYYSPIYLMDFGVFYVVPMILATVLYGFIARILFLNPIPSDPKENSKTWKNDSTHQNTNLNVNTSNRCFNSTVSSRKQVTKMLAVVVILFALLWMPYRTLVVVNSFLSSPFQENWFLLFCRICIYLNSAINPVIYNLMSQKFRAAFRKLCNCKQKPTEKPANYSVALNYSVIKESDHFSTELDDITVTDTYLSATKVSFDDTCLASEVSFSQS
Chain of Estrogen receptor (Homo sapiens) (P03372 whole entry, looked up): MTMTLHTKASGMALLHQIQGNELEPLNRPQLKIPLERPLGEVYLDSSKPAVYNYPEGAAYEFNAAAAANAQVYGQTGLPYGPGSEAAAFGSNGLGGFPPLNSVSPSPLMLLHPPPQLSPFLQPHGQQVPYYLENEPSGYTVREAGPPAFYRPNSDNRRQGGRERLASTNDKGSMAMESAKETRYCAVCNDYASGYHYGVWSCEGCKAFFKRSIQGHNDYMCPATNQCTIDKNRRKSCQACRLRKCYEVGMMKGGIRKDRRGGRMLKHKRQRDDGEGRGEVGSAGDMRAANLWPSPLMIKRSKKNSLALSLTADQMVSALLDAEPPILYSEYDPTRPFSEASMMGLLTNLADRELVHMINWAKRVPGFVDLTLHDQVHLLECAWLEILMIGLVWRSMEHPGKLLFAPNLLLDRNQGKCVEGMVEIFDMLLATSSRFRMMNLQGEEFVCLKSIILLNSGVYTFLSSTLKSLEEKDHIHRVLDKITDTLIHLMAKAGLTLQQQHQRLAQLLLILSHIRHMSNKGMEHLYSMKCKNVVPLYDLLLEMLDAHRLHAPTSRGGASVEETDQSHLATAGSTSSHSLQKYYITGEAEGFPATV
Chain of Thyrotropin receptor (Homo sapiens) (P16473 whole entry, looked up): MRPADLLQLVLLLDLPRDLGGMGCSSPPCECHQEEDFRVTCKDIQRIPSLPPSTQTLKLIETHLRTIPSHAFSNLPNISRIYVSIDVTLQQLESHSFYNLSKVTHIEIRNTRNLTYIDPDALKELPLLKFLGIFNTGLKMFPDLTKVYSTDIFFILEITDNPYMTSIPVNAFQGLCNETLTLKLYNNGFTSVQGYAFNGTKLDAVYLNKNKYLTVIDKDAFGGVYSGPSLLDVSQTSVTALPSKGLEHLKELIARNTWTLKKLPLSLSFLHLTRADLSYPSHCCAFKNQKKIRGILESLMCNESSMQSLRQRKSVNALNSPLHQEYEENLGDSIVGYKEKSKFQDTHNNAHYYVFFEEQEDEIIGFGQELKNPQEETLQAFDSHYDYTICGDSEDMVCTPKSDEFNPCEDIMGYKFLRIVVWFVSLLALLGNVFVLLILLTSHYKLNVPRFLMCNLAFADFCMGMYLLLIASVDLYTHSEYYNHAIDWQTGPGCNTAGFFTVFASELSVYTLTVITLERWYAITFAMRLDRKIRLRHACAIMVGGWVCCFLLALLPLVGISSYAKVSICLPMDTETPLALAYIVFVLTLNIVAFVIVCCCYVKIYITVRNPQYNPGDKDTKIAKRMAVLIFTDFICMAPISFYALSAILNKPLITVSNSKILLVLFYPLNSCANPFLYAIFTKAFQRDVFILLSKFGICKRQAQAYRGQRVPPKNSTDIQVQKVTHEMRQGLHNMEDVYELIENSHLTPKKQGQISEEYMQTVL
Chain of Estrogen receptor beta (Homo sapiens) (Q92731 whole entry, looked up): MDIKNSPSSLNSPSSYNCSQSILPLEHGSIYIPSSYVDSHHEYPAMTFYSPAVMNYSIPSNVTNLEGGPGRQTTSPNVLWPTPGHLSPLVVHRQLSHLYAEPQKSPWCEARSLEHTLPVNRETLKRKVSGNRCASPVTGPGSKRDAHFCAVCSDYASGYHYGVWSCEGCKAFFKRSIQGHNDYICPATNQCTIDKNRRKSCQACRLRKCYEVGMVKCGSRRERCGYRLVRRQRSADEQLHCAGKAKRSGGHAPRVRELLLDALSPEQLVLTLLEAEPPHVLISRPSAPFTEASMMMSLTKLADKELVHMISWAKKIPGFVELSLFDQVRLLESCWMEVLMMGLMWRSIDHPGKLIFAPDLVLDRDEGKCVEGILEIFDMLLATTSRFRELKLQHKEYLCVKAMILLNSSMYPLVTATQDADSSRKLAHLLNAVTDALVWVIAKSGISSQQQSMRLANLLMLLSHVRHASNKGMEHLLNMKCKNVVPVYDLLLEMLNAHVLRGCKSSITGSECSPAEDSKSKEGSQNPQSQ
Chain of Androgen receptor (Homo sapiens) (P10275 whole entry, looked up): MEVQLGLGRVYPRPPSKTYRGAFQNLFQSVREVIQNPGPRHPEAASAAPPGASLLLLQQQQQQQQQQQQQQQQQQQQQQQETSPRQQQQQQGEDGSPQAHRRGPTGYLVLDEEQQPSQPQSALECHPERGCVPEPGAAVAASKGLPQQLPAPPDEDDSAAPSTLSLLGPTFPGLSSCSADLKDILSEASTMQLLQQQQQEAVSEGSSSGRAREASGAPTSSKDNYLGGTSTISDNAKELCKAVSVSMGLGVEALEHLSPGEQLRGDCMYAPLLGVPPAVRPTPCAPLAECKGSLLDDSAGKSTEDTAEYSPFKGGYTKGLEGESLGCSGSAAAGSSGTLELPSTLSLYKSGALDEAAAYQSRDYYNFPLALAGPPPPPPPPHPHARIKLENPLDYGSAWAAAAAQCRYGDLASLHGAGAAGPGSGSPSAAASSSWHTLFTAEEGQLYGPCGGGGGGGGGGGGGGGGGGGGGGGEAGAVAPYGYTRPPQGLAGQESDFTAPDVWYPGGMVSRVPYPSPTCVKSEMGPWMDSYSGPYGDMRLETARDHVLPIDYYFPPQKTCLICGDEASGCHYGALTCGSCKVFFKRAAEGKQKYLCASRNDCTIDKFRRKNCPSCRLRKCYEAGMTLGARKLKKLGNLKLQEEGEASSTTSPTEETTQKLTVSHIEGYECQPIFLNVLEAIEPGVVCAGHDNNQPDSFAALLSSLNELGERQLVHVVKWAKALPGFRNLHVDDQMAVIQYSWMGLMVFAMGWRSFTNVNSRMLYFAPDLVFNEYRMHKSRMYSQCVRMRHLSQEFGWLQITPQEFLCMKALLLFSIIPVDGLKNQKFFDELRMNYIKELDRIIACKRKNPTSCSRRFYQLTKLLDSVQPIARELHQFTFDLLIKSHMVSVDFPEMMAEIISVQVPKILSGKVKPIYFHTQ

CCOC(C)OCC
inactive: Potency [1] | Potency [2] | Potency [3] | Potency [4] | Potency [5] | Potency [6] | Potency [7] | Potency [8] | Potency [9] | Potency [10] | outcome [11] | outcome [12] | outcome [13] | outcome [14]

CCCCCCCCCCCCCCCCCCCl
inactive: activity change [1] 0.949% [at 8.39 µM, stronger effect = higher value] | activity change, negative = inhibition [2] -7.01% [at 8.39 µM] | activation [3] -3.3% [at 8.39 µM] | activity, negative = inhibition [4] 21.3% [at 8.39 µM] | activity change, negative = cytotoxicity [6] -0.0396% [at 8.39 µM] | activation [15] 0.705% [at 8.39 µM] | cAMP activity change [16] -0.012% [at 8.39 µM] | activity change, negative = cytotoxicity [7] -0.0193% [at 8.39 µM] | activity change, negative = inhibition [8] 7.9% [at 8.39 µM] | activity change, negative = cytotoxicity [9] -19.4% [at 8.39 µM] | activity change, negative = cytotoxicity [10] -1.64% [at 8.39 µM] | viability change, negative = cytotoxic [11] -4.8% [at 6.97 µM] | activity change, negative = cytotoxicity [12] 3.73% [at 6.97 µM] | activation [13] 1.95% [at 6.97 µM] | activity, negative = inhibition [14] 0.326% [at 4.65 µM]

O=C1c2ccccc2C(=O)c2c1ccc(O)c2O
inactive: Potency [1] | Potency [2] | Potency [17] | Potency [6] | outcome [16] | Potency [18] | Potency [9] | outcome [11] | outcome [12] | outcome [13]
active: Potency [3] 7.5 µM | Potency [7] 26.6 µM

CCN(CCCCOC(=O)c1ccc(OC)c(OC)c1)C(C)Cc1ccc(OC)cc1 (stereo not given)
active: Potency [19] 29.8 µM
inactive: Potency [1] | Potency [2] | Potency [3] | Potency [4] | Potency [15] | outcome [16] | Potency [7] | Potency [18] | Potency [9] | outcome [11] | outcome [12] | outcome [13] | outcome [14]

CCCOC(C)=O
inactive: Potency [1] | Potency [2] | Potency [3] | Potency [4] | Potency [20] | Potency [6] | Potency [15] | outcome [16] | Potency [19] | Potency [7] | Potency [8] | Potency [9] | Potency [10] | outcome [11] | outcome [12] | outcome [13] | outcome [14]

Cc1c(Cl)cccc1[N+](=O)[O-]
inactive: Potency [1] | Potency [2] | Potency [3] | Potency [4] | Potency [5] | Potency [6] | Potency [7] | Potency [18] | Potency [8] | Potency [9] | Potency [10] | outcome [11] | outcome [12] | outcome [13] | outcome [14]

NC(=O)c1ccccc1C(N)=O
inactive: Potency [1] | Potency [2] | Potency [4] | Potency [5] | Potency [20] | Potency [15] | outcome [16] | Potency [7] | Potency [8] | Potency [9] | outcome [11] | outcome [12] | outcome [13] | outcome [14]
active: Potency [17] 61.4 µM

O=C(O)c1ccccc1-n1cc(C(=O)O)c(=O)c2cc(Nc3c(F)cc(F)cc3Cl)c(Cl)cc21
inactive: Potency [1] | Potency [2] | Potency [3] | Potency [4] | Potency [17] | Potency [6] | Potency [15] | outcome [16] | Potency [7] | Potency [18] | Potency [8] | Potency [9] | outcome [11] | outcome [12] | outcome [13]

OCCc1ccncc1
inactive: Potency [1] | Potency [2] | Potency [3] | Potency [4] | Potency [17] | Potency [6] | Potency [15] | outcome [16] | Potency [19] | Potency [7] | Potency [18] | Potency [8] | Potency [9] | Potency [10] | outcome [11] | outcome [12] | outcome [13] | outcome [14]
